# Compound activity: PubChem BioAssay, National Center for Advancing Translational Sciences (NCATS)
# HCV inhibitor = qHTS Assay for Inhibitors of Hepatitis C Virus (HCV). hit rate 3.4% among 340,000. AID 651820, 2012. Huh7.5.1 HCVcc-Cre infection, luciferase reporter, 44 h. Potency, µM (series often up to 41.8 µM), inactives show at the top dose activity change, negative = inhibition, actives largely listed as inhibitors; further: potency means the concentration at half of the fitted maximal effect
#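 Seed cells (1,000/well) for 4 h; treat with compound and infect with HCVcc-Cre, moi about 0.5. Incubate 44 h, then detect luciferase activity.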
# Pf growth 96h = Primary qHTS for delayed death inhibitors of the malarial parasite plastid, 96 hour incubation | P. falciparum luciferase reporter growth, 96 h | Potency, µM (top dose mostly 28.7 µM), for inactives: top-dose activity change, negative = inhibition, actives largely listed as inhibitors | hit rate 6.9% among 320,000 | AID 504834, 2011; further: potency means the concentration at half of the fitted maximal effect
#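 Plates of compound plus infected erythrocytes (2% hematocrit, 0.05% parasitemia final) incubate 96 hours, 37 C, 5% CO2. Detection reagent added; reduced luminescence from the parasites' luciferase reporter flags inhibition.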
# LASV entry inh = qHTS for Inhibitors of binding or entry into cells for Lassa Virus | hit rate 1.2% among 300,000 | Potency, µM (titrated, usually from 37.9 µM), for the others: at the top dose activity change, negative = inhibition, most hits filed as inhibitors | Lassa virus pseudotype entry inhibition, cell reporter; calls by dose curve; tested in HEK293 cells; further: potency means the concentration at half of the fitted maximal effect; nearly all actives have a fitted effect of over 50% in size
# Pf growth 48h = Primary qHTS for delayed death inhibitors of the malarial parasite plastid, 48 hour incubation | P. falciparum luciferase growth in erythrocytes, 48 h | Potency, µM (titrated, usually from 28.7 µM), without a hit: at the top dose activity change, negative = inhibition, most hits filed as inhibitors | hit rate 5.9% among 310,000 | AID 504832, 2011; further: potency means the concentration at half of the fitted maximal effect
#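 Luciferase-expressing P. falciparum in infected erythrocytes (2% hematocrit, 0.1% parasitemia final) in RPMI 1640/0.5% Albumax were exposed to compound for 48 hours at 37 C, 5% CO2; growth read as luminescence.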
# HCMV antiviral = qHTS Assay for inhibitors of the human cytomegalovirus (HCMV). HFF cells, HCMV-luciferase reporter, 72 h; hits give low values. activity change, negative = inhibition, % at 57.5 µM. hit rate 4.5% among 410,000. AID 1259415, 2018; in the data active means activity change below about -60%; inconclusive means no clear call, values can overlap the other calls; inactive means above about -39%
#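 Two compound doses tested in HFFs infected with HCMV-luciferase, MOI 1 PFU/cell, 72 h at 37C. Lysate luminescence read with OneGlo; data normalized against buffer-only and 10uM Salinomycin inhibitor controls.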
# MARV entry inh = qHTS for inhibitors of binding or entry into cells for Marburg Virus. AID 540276, 2011. hit rate 1.8% among 300,000. Marburg virus pseudotyped entry inhibition, cell reporter. Potency, µM (highest dose often 37.8 µM), without a hit: top-dose activity change, negative = inhibition, hits mostly inhibitors; calls by dose curve; tested in HEK293 cells; further: potency means the concentration at half of the fitted maximal effect
# Active calls of the source: *; ? = inconclusive; · = not tested or not shown; [ ] = another dose, or the depositor's remark. Sampled rows, rich in hits. Any-hit rate of the full collection: about 14%. Unless noted, the call rests on the fitted dose curve; in most records, active means well fitted inhibition curve with a large enough effect; inconclusive means small, poorly fitted or top-dose-only effect, or another doubt; inactive means no such curve, though single readings can be large or run the other way. On the % scale 0 is the no-effect control and ±100 the full control effect.
SMILES,HCV inhibitor,Pf growth 96h,LASV entry inh,Pf growth 48h,HCMV antiviral,MARV entry inh
CC(=O)c1ccccc1NC(C(=O)Nc1c(C)cccc1C)C1CCCC1 (configuration not stated),·,·,·,·,-5.4,·
N#Cc1ccc(CSc2nnc(-c3cccs3)n2-c2ccccc2)cc1,0.631µM*,16.5µM*,?,?,-28.6,?
O=S(=O)(NCC(c1ccco1)N1CCN(c2ccc(F)cc2)CC1)c1ccc2c(c1)OCCO2 (configuration not stated),?,?,?,-11.0%,-74.8*,?
Cc1c(C(=O)NCc2cccnc2)oc2ccc(S(=O)(=O)N3CC(C)CC(C)C3)cc12 (configuration not stated),13.5%,61.4%,·,?,-26.3,6.1%
CC(C)(C)OC(=O)/C=C/[C@H]1Cc2ccccc2N1,·,·,·,·,19.4,·
Cn1c2c(c(=O)n(C)c1=O)C(c1cc(Br)ccc1F)CC(=O)N2 (configuration not stated),·,·,?,·,4.5,19.3%[46.1 µM]
Cc1ccc(CNC(=O)c2cc3c(C)nc4ccccc4c3o2)cc1,?,19.3%,·,1.1%,-70.0*,·
COc1cccc2c1NC1(C)c3ccccc3-n3nncc3CN1C2=O (configuration not stated),·,·,·,·,-7.8,·
O=C(O)CCCCCNc1nc(-c2ccccc2)nc2ccccc12,-2.2%,-28.6%,·,-22.5%,-5.0,·
Cc1ccnc(NC(=O)C2CCN(S(=O)(=O)c3ccc4c(c3)CC(C)N4C(=O)C3CCC3)CC2)c1 (configuration not stated),?,?,?,10.4µM*,?,?
COc1ccc2c(c1)[nH]c1c(=O)n(/N=C/C3C(C)C=C(C)CC3C)c(=O)[nH]c12 (configuration not stated),-0.1%,-28.0%,-0.6%,9.7%,-23.8,?
Cc1cc(SCc2cc(=O)[nH]c3ccccc23)nc2ccccc12,-5.4%,?,-14.7%,1.47µM*,-11.0,?
Oc1ccccc1-c1nc2c3ccccc3c3ccccc3c2[nH]1,?,?,·,9.28µM*,17.8,·
Clc1cccc(Nc2nc(-c3ccncc3)nc3ccccc23)c1,?,0.928µM*,?,-16.9%,3.1,?
COc1cccc(NC(=O)CN(C)C(C)C(=O)Nc2ccc(S(=O)(=O)N3CCCC3)cc2)c1 (configuration not stated),-11.6%,4.65µM*,-5.3%,9.28µM*,0.8,7.6%[46.1 µM]
Cc1cccc(N/N=C(\C(N)=O)C2=NC(C)(C)Cc3ccccc32)c1,11.2µM*,4.65µM*,6.31µM*,5.86µM*,-97.8*,?
COc1ccc(C)cc1NC(=O)CNC(c1ccccc1)c1ccccc1,?,?,·,7.38µM*,5.9,·
COCCN(Cc1nc(-c2ccc(-c3ccccc3)cc2)oc1C)C(C)C,?,?,·,154.0%,172.4,·
CC1C(=NO)C(C)C(c2ccc(N(C)C)cc2)NC1c1ccc(N(C)C)cc1 (configuration not stated),-2.4%,1.85µM*,1.2%,?,10.3,12.0%
COc1cccc(O)c1CN1CCC(C(=O)Nc2ccc(-c3cccc(C)c3)cc2)CC1,1µM*,4.15µM*,?,4.15µM*,-30.8,?
COCCSc1nc(N)c2c3c(sc2n1)CN(C)CC3,6.9%,3.7µM*,23.2%[46.1 µM],5.22µM*,28.7,?
Cc1cccn2c(CN[C@H]3CCCCNC3=O)c(C(=O)N3CCOCC3)nc12,3.3%,9.28µM*,?,7.8%,-23.0,12.8%[46.1 µM]
COc1ccc(CCC(=O)NCCS(=O)(=O)N2CCN(c3ccccc3OC)CC2)cc1,14.1µM*,37.7%,·,-8.7%,?,·
O=C(NCC(c1ccco1)N1CCCC1)c1cccc(S(=O)(=O)N2CCCCC2)c1 (configuration not stated),·,·,·,·,-17.6,·
O=C1NC(=O)/C(=C\c2ccc(OCc3cccc(C(=O)O)c3)c(Cl)c2)N1,-2.2%,-28.9%,6.31µM*,193.5%,82.9,?
SMILES,HCV inhibitor,Pf growth 96h,LASV entry inh,Pf growth 48h,HCMV antiviral,MARV entry inh
Cc1ccc(C)c(Cn2c(=O)n(Cc3ccccc3)c(=O)c3sc4ccccc4c32)c1,·,·,-8.2%[46.1 µM],·,5.8,13.3%[46.1 µM]
COc1cc(C(=S)N2CCN(C(c3ccccc3)c3ccccc3)CC2)cc(OC)c1O,11.2µM*,8.7%,·,?,-27.0,·
CCC[C@H]1[C@@H](NC(=O)Nc2ccc(C(F)(F)F)cc2)CC[C@@]23CCCN2C(=O)CCC[C@@H]13,·,·,·,·,-4.8,·
CC(=O)c1c(C)[nH]c(C(=O)OCC(=O)NCc2ccc(Cl)cc2)c1C,11.2µM*,?,·,?,-36.6,·
Cc1cc(C)c(-c2csc(NC(=O)C3=COCCO3)n2)c(C)c1,?,?,-13.2%,9.28µM*,?,?
C[C@H]1NS(=O)(=O)c2cccc(Cl)c2O[C@@H]1c1ccccc1,·,·,·,·,0.8,·
O=[N+]([O-])c1cc(S(=O)(=O)NCCN2CCOCC2)ccc1Sc1nnnn1-c1ccccc1,?,?,-2.4%,13.1µM*,-89.3*,16.4µM*
CS(=O)(=O)c1ccccc1C(=O)Nc1ccc(-c2nc3ccccc3[nH]2)cc1,-6.3%,85.1%,·,85.3%,37.4,·
Cc1ccccc1NS(=O)(=O)c1cc2c3c(c1)CC(=O)N3CCC2,-12.2%,8.7%,·,13.1µM*,-8.4,·
COc1ccc2cc(C(=O)N3CCN(Cc4ccc5c(c4)OCO5)CC3)[nH]c2c1,10µM*,13.1µM*,?,10.3%,0.0,?
COc1ccc(CCNC(=O)c2ccncc2)cc1OC,-22.3%,38.9%,8.5%,21.9%,-23.0,-27.1%
Cc1c2ccccc2nc2ccccc12,-7.0%,·,17.5%,·,-8.9,-4.2%
CSCCC(NC(=O)c1ccco1)C(=O)N1CCN(C(c2ccccc2)c2ccccc2)CC1 (configuration not stated),?,2.08µM*,-24.5%,8.28µM*,-22.4,?
C[C@@H]1CCCCO[C@@H](CN(C)C(=O)CCC(F)(F)F)[C@@H](C)CN([C@H](C)CO)C(=O)c2cc(NS(=O)(=O)c3cccs3)ccc2O1,·,·,·,·,6.9,·
CC1(C)OC2CC3C4CC(F)C5=CC(=O)C=CC5(C)C4(F)C(O)CC3(C)C2(C(=O)CO)O1 (configuration not stated),14.5%,5.86µM*,12.7%[46.1 µM],?,37.7,?
Cc1ccccc1N1CCN(c2ncnc3scc(-c4cccs4)c23)CC1,10µM*,-43.4%,-42.9%,?,-66.9*,23.1µM*
CCCN(CCC)C(=O)Cn1ccc(=N)c2ccccc21,13.1%,·,4.6%,1.65µM*,10.4,-2.8%
Cc1ccc(S(=O)(=O)N2[C@H](CC(=O)c3ccc(F)cc3)OC[C@@H]2C(C)C)cc1,·,·,·,·,-3.7,·
O=C(NC(=S)N(CCCCO)C1CCCCC1)c1sc2ccccc2c1Cl,-24.3%,?,?,?,?,13µM*
